Screens as filed in PubChem.
The list is not random: actives were taken first. Their share in the collection is about 3.1%.
Tau FP inhib: blocks human tau fibril formation measured by polarization; 280,000 compounds, 0.39% hits; P10636; K18 P301L tau heparin fibrillization, Alexa594 FP, 6 h; Potency, µM (doses to about 57.7 µM), for inactives: at the top dose activity, negative = inhibition, usual class: inhibitors; note: nearly all actives have a fitted effect of over 55% in size
Target sequence (P10636 561-689 P618L limits assumed): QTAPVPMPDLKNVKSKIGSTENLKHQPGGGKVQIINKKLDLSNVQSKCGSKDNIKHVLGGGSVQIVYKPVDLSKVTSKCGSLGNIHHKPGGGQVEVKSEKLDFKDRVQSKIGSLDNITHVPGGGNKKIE
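Read-out: fluorescence polarization of Alexa 594-labeled tau (0.24 uM), 555 nm excitation, 632 nm emission. Mixtures held 15 uM unlabeled K18 P301L, compound and 20 uM heparin, pH 7 acetate buffer, incubated 6 hr at 37 C.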
Tau fluor counter: counter-screen for tau fibril formation inhibitors; tau K18 P301L Alexa594 fluorescence, heparin fibrillization; 280,000 compounds, 0.93% hits; Potency, µM (series often up to 57.7 µM), for the others: top-dose activity change, negative = decrease; note: nearly all actives have a fitted effect of over 55% in size
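Human K18 P301L tau (15 uM unlabeled plus 0.24 uM Alexa 594-labeled, final) in 100 mM sodium acetate pH 7 was mixed with compound and 20 uM heparin and incubated 6 hr at 37 C.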
TRb-SRC2 inh: inhibitors of human thyroid hormone receptor beta-SRC2 interaction. P10828. TRbeta-SRC2 peptide binding, fluorescence polarization; receptor liganded with 1 µM T3. Potency, µM (titrated, usually from 106 µM), for the others: at the highest dose activity change, negative = inhibition, most hits filed as inhibitors. 280,000 compounds, 0.065% hits;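 note: plate controls were bound peptide for no effect and peptide without receptor for full effect; nearly all actives have a fitted effect of over 50% in size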
Target sequence (P10828 whole entry, looked up): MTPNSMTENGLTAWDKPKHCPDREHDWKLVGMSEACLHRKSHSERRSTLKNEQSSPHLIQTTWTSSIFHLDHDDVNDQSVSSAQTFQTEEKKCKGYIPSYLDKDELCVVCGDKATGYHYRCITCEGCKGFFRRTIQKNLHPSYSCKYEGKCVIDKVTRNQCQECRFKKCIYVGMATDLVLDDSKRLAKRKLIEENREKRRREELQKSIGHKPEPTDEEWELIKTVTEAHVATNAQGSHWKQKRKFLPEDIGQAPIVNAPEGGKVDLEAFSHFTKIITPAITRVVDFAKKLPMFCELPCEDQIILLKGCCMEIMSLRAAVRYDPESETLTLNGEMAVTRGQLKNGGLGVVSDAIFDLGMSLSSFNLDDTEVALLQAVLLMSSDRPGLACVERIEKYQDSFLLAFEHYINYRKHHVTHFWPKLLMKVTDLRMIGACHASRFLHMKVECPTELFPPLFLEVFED
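Decrease in fluorescence polarization of 20 nM Texas Red SRC2 coactivator peptide flagged inhibition of its binding to 0.6 uM TRb LBD; 1 uM T3 included, incubation 5 hr, ex 555/em 632 nm.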
TR SRC2 fluor cs: alters Texas Red total fluorescence, flagging assay interference | TRb/SRC2 Texas Red total fluorescence interference | Potency, µM (series often up to 106 µM), without a hit: at the top dose fluorescence change, negative = quenching | 280,000 compounds, 0.29% hits | AID 1479; active = well fitted curve in either direction with a large enough effect; inconclusive = small, poorly fitted or top-dose-only effect
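Human TRβ ligand-binding domain (0.6 uM) and Texas Red SRC2 peptide (20 nM) in Tris buffer with 1 uM T3 and 5% DMSO were incubated with pinned compound for 5 hr at ambient temperature. Total fluorescence was computed as S + 2P (555/632 nm).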
Tau fibril ThT: inhibitors of human tau fibril formation, thioflavin T binding; AID 1460; P10636; recombinant tau K18 P301L (four-repeat tau fragment), heparin-induced fibrillization, ThT fluorescence; 270,000 compounds, 2.1% hits; Potency, µM (top dose mostly 57.4 µM), inactives show top-dose activity, negative = inhibition, hits mostly inhibitors; note: nearly all actives have a fitted effect of over 55% in size
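Tau K18 P301L fragment (15 uM unlabeled plus 0.24 uM Alexa 594-labeled) in 100 mM sodium acetate pH 7 with compound, fibrillization induced by 20 uM heparin for 6 hr at 37 C. Thioflavin T (30 uM) added, fluorescence read after 1 hr (ex 450, em 510 nm).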
RGS12 GoLoco inh: RGS12 GoLoco-Gai1 interaction inhibition; P63096; Gai1:RGS12 GoLoco peptide FP, rhodamine, 10 min; Potency, µM (titrated, usually from 61.6 µM), for the others: at the top dose activity, negative = inhibition, most hits filed as inhibitors; 230,000 compounds, 0.44% hits; active = well fitted inhibition curve with a large enough effect, not every such curve was filed as active; inactive = no such curve, though single readings can be large or run the other way; note: nearly all actives have a fitted effect of over 30% in size
Numbers without * were called inactive; ? = inconclusive; . = no result shown; ! = a repeat was not active; [ ] = another dose, or the depositor's remark. Unless noted, calls come from the whole dose curve; as a rule, active = well fitted curve in the direction sought with a large enough effect; inconclusive = small, poorly fitted or top-dose-only effect, or another doubt; inactive = no such curve, though single readings can be large; an effect the other way counts as inactive or inconclusive. Unless noted, % is set by controls: 0 for no effect and ±100 for the full control effect; potency is the fitted concentration of half-maximal effect.

SMILES	Tau FP inhib	Tau fluor counter	TRb-SRC2 inh	TR SRC2 fluor cs	Tau fibril ThT	RGS12 GoLoco inh
C=C1C(=O)O[C@@H]2C[C@@H](C)[C@@H]3C=CC(=O)[C@@]3(C)[C@@H](O)[C@H]12	4µM*	8.9µM*![quencher]	4%	-6%	3.5µM*	18%
COc1ccc(NC(=O)N2CCCC3(CCN(C(=O)Oc4ccccc4)CC3)C2)cc1	.	.	.	.	.	-5%
CN1C(=O)C(=Cc2ccccc2OCCOc2ccc([N+](=O)[O-])cc2)C(=O)N(C)C1=O	?	?	-2%	0%	10µM*	-25%
CN1CCN(c2ncc(C=O)s2)CC1	9%	-1%	4%	-1%	6%	0%
CCN1CC2(OC(=O)c3ccccc3NC(C)=O)CCC(OC)[C@]34C1[C@H](CC23)[C@@]1(O)C[C@H](OC)[C@H]2CC4C1(O)[C@H]2OC (stereo partly drawn)	.	.	5%	-3%	.	.
O=C(OCC(=O)c1ccc([N+](=O)[O-])cc1)/C(=C\c1ccc(Cl)cc1)NC(=O)c1ccccc1	-8%	?	-5%	-5%	13µM*	33%
C[C@@H]1O[C@H](C[N+](C)(C)C)C[C@H]1O	2%	0%	5%	1%	-1%	8%
COc1ccc(/C=C2/C(=O)N(Cc3ccco3)C(=O)N(C(C)C)C2=O)cc1	?	-12%	?	-30%	18µM*	217%
Nc1ccc2c(c1)Cc1ccccc1-2	?	-8%	-6%	-5%	?	-1%
O=C1C=Cc2ccccc2C1=O	4.5µM*	?	?	?	2.5µM*	-22%
CCCCC/C=C\C/C=C\C/C=C\C/C=C\CCCC(=O)O	?	?	-8%	-2%	28µM*!	4%
CC(C)c1ccc(N2C(=O)NC(=O)/C(=C\C=C\c3ccco3)C2=O)cc1	?	-4%	14%	4%	?	61%
Nc1cc(N2CCNCC2)ccc1[N+](=O)[O-]	7%	2%	1%	1%	?	5%
CCOc1ccc(N=Cc2c(O)n(-c3cc(C)cc(C)c3)c(=O)[nH]c2=O)cc1	1%	-10%	-1%	-2%	?	13%
CCCCCCCCCCCCCCCCOC[C@H](COP(=O)([O-])OCC[N+](C)(C)C)OC(C)=O	2%	-2%	8%	-1%	-8%	-1%
O=C(NCCSc1c(-c2ccc(F)cc2)[nH]c2ccccc12)c1ccc(S(=O)(=O)N2CCOCC2)cc1	-5%	4.5µM*[quencher]	4%	-1%	-1%	.
CN1CC[C@]2(C)c3cc(O)ccc3N(C)[C@@H]12	.	.	-2%[53 µM]	-4%[53 µM]	.	-29%[21.6 µM]
Oc1ccc(Cl)cc1Cc1cc(Cl)ccc1O	?	11µM*[quencher]	5%	-2%	?	7%
O=c1[nH]c2ccccc2c(=O)n1-c1ccc(Cl)cc1Cl	-4%	-1%	2%	1%	-3%	4%
CCOc1cccc(OCC)c2c(C)[n+](CC3CCCO3)c(C)c1-2 (stereo not drawn)	?	?	-21%	-10%	20µM*	2%
Nc1nc(=S)c2ncn(C3OC(CO)C(O)C3O)c2[nH]1 (stereo not drawn)	?	?	2%	-6%	11µM*	-2%
CN(CCc1ccc(Cl)c(Cl)c1)[C@@H]1CCCC[C@@H]1N1CCCC1	0%	?	9%	-3%	?	-4%
COc1ccccc1N1C(=O)NC(=O)/C(=C/c2ccc([N+](=O)[O-])s2)C1=O	32µM*	?	9%	-6%	.	41%
COC(=O)C1C(O)C(C)C(O)C(C)/C=C\C=C(/C)C(=O)Nc2c(C)c(OC(C)=O)c3c(c2O)C(=O)C(C)=C2OCOC(=C23)/C(C)=C/C(C)(O)C(O)C(C)C1O (stereo not drawn)	?	?	-10%	-8%	32µM*	7%
CCN(CC)c1ccc(/C=C2\C(=O)NC(=S)N(C)C2=O)o1	6%	-10%	-5%	-1%	14µM*	211%
SMILES	Tau FP inhib	Tau fluor counter	TRb-SRC2 inh	TR SRC2 fluor cs	Tau fibril ThT	RGS12 GoLoco inh
Cc1ccc(N2C(=O)NC(=O)/C(=C/c3cnc(-c4ccccc4)nc3)C2=O)cc1C	?	-23%	-5%	4%	16µM*	85%
CCC[N+]12CCC(CC1)C(=C(c1ccccc1)c1ccccc1)C2	-1%	-4%	-12%	-4%	-13%	7%
O=C(c1ccncc1)C12CN3CN(CN(C3)C1)C2	0%	2%	-2%	-1%	-2%	4%
O=C(Nc1ccc(Br)cc1)c1ccc(F)c(S(=O)(=O)N2CCCc3ccccc32)c1	16µM*	7.1µM*[quencher]	-7%	-1%	-1%	.
CCC(CO)NC(=O)[C@@H]1C=C2c3cccc4[nH]cc(c34)C[C@H]2N(C)C1 (stereo partly drawn)	1%	-11%	2%	-1%	-15%	-8%
Cc1ccc(N/N=C/c2c(O)n(-c3ccccc3)c(=O)[nH]c2=O)cc1	?	?	-8%	-4%	16µM*	13%
CNc1ccccc1C(=O)O	-4%	-5%	-8%	-3%	-7%	5%
Cc1cc(C)cc(OCC(=O)Nc2ccc(Cl)cc2C(=O)c2ccccc2)c1	-4%	-8%	2%	6%	-10%	.
COc1ccc(CN2C(=O)NC(=O)/C(=C\c3ccco3)C2=O)cc1	?	-16%	19%	11%	?	126%
Cc1ccc(OP(=O)(Oc2ccc(C)cc2)N2C=Cc3ccccc3[C@H]2C#N)cc1	.	.	.	.	.	4%[14.2 µM]
CCN(CC)c1ccc(CC2C(=O)N(C)C(=O)N(C)C2=O)cc1	?	25µM*[fluorescent]	?	?	?	276%
COc1ccc2c3c1O[C@H]1[C@@H](O)C=C[C@H]4C(C2)NCCC341 (stereo partly drawn)	?	-3%	-4%	0%	-10%	-5%
Cc1o[nH]c(=O)c1CC(N)C(=O)O (stereo not drawn)	6%	-1%	2%	-1%	-4%	-8%
O=C1NC(=O)N(c2ccccc2)C(=O)/C1=C/c1ccoc1	-9%	-5%	-11%	8%	?	33%
Nc1ccc2c(c1)Cc1cc([N+](=O)[O-])ccc1-2	7%	?	2%	-3%	3.2µM*	44%
N#CC(C#N)=Cc1ccc(O)cc1	.	.	1%	?	.	.
C/C(=N\NP(=S)(c1ccccc1)c1ccccc1)c1ccc(O)cc1O	-3%	32µM*[quencher]	5%	-1%	?	4%
c1ccc2oc(N3CCNCC3)nc2c1	1%	1%	-17%	1%	-9%	5%
COc1ccc2c(c1O)-c1cc(O)cc3c1[C@@H](C2)N(C)CC3	0%	-18%	-8%	-3%	-16%	-4%
COc1ccc(N2C(=O)NC(=O)/C(=C\c3ccc([N+](=O)[O-])s3)C2=O)cc1	?	?	?	?	14µM*	230%
